From PubChem BioAssay (NCATS)
Records with an inconclusive call do not appear. Activity calls are given as the source filed them. Unless noted, the call rests on the fitted dose curve; in most records, active means well fitted curve in the direction sought with a large enough effect; inconclusive means small, poorly fitted or top-dose-only effect, or another doubt; inactive means no such curve, though single readings can be large; an effect the other way counts as inactive or inconclusive.

Experiments:
[1] = P-glycoprotein substrates identified in KB-8-5-11 adenocarcinoma cell line, qHTS therapeutic library screen (AID 1346987); further: nearly all actives have a fitted effect of over 65% in size; further: potency means the concentration at half of the fitted maximal effect
How it was run: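 KB-8-5-11, a colchicine-selected P-gp-overexpressing KB-3-1 subline, was grown without colchicine for the assay. Cells were seeded at 500 cells/well, dosed in concentration-response and incubated 72 h at 37 degree C, 5% CO2. Viability was read by CellTiter-Glo luminescence.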

[2] = molecular target: Cytochrome P450 2D6 (Homo sapiens) (UniProt P10635); experiment: Cytochrome P450 family 2 subfamily D member 6 (CYP2D6) small molecule antagonists: luciferase biochemical (cell-free) qHTS assay (AID 1645840; active means well fitted curve in the direction sought with a large enough effect in the repeat runs; an effect the other way counts as inactive or inconclusive; further: nearly all actives have a fitted effect of over 55% in size; further: potency means the concentration at half of the fitted maximal effect; on activity change, negative = inhibition: on the % scale 0 is the no-effect control and ±100 the full control effect)
How it was run: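 P450-Glo luminescent screen: recombinant CYP2D6 enzyme–proluciferin substrate mix preincubated with compound 10 min at room temperature, then NADPH regeneration added for 1 h at room temperature. Detection reagent added for 20 min; luciferin light read as relative luminescence units.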

[3] = molecular target: Cytochrome P450 2C9 (Homo sapiens) (UniProt P11712); experiment: Cytochrome P450 family 2 subfamily C member 9 (CYP2C9) small molecule antagonists: luciferase biochemical (cell-free) qHTS assay (AID 1645842; active means well fitted curve in the direction sought with a large enough effect in the repeat runs; an effect the other way counts as inactive or inconclusive; further: potency means the concentration at half of the fitted maximal effect; nearly all actives have a fitted effect of over 55% in size)
How it was run: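 Luminescence, after 20 min with luciferin detection reagent, reflected CYP2C9 turnover during a 1 h NADPH-driven reaction at 37C. Enzyme-substrate mix contained 0.4% bovine serum albumin and was preincubated with compound 10 min at room temperature.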

HaCat = experiment: Cytotoxic Profiling of Annotated Libraries Using Quantitative High-Throughput Screening (AID 1296008); details: Five cell lines viability, CellTiter-Glo ATP luminescence, 48-72 h; max response: stronger effect = lower value; further: nearly all actives have a fitted effect of over 60% in size; further: potency means the concentration at half of the fitted maximal effect; on max response: on the % scale 0 is the no-effect control and ±100 the full control effect
How it was run: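 Cytotoxicity was measured as CellTiter-Glo ATP luminescence, read after 10 min at room temperature. Compound treatment of the cells lasted 48 or 72 hr at 37 degrees Celsius in a qHTS format.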

CAOV3 = experiment: Primary qHTS to identify gynecologic anti-cancer compounds using libraries of approved drugs and bioactive compounds (AID 1345084); details: Gynecologic cancer cell panel viability, ATPlite luminescence, 48 h; series mostly up to 57.5 µM; further: nearly all actives have a fitted effect of over 55% in size; further: potency means the concentration at half of the fitted maximal effect
How it was run: (§1)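 In this quantitative HTS, cell killing is estimated from loss of ATP-dependent luciferase light. Cells see five compound concentrations over a 48 h exposure.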

SKOV3 = experiment: as above; details: Gynecologic cancer cell panel viability, ATPlite luminescence, 48 h; series mostly up to 57.5 µM
How it was run: as §1

[4] = tested on: Zika virus NS2B-NS3 protease (unlinked complex); experiment: Primary screen GU Rhodamine qHTS for Zika virus inhibitors: Unlinked NS2B-NS3 protease assay (AID 1347159); further: on the % scale 0 is the no-effect control and ±100 the full control effect; nearly all actives have a fitted effect of over 60% in size
How it was run: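 Percent inhibition derives from the 15-min fluorescence change (ex 480, em 540 nm), normalized to no-enzyme and no-inhibitor wells. Reactions contained 25 nM NS2B-NS3 complex and 1.5 microM substrate in 10 mM Tris-HCl pH 8.0.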

[5] = qHTS to identify inhibitors of the type 1 interferon - major histocompatibility complex class I in skeletal muscle: primary screen against the NCATS Mechanism Interrogation Plate v5.0 (MIPE) Libary (AID 1347411);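 further: plate controls were vehicle for no effect and reference inhibitor for full effect; nearly all actives have a fitted effect of over 65% in size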
How it was run: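 Immortalized human myoblasts (C25cl48) with HiBit knocked into endogenous HLA-B*08:01 were stimulated with 4 ng/ml IFN-beta and given compounds in 11-point 1:3 titration from 46 uM. After 24 h at 37 C, lytic HiBiT luminescence was read.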

[6] = qHTS drug screen for cell cycle checkpoint inhibitors in PARPi-resistant BRCA-mutant ovarian cancer cell lines. (AID 1963452; calls by dose curve); details: PEO1/OlaR viability, CellTiter-Glo luminescence, 96 h, stronger effect = lower value
How it was run: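 PEO1, PEO4 and PEO1/OlaR ovarian cancer cells, 600 per well, exposed 96 h at 37C to a dilution series. Viability read by CellTiter-Glo luminescence, normalized to DMSO and empty wells; activity summarized as Z-AUC.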

[7] = molecular target: Catechol O-methyltransferase (Homo sapiens) (UniProt P21964); experiment: Confirmatory Screen for Target Class Profiling of Small Molecule Inhibitors of Methyltransferases (AID 1745852; calls by dose curve; further: potency means the concentration at half of the fitted maximal effect); details: MTase-Glo luminescence, SAH detection, recombinant enzyme; measured here: COMT max response; stronger effect = lower value
[8] = molecular target: Guanidinoacetate N-methyltransferase (Homo sapiens) (UniProt Q14353); experiment: as above; details: activity change, negative = inhibition: at 57.3 µM (top of the series) unless noted
[9] = molecular target: Nicotinamide N-methyltransferase (Homo sapiens) (UniProt P40261); experiment: as above; details: MTase-Glo luminescence, SAH detection, recombinant enzyme; measured here: NNMT max response; stronger effect = lower value
[10] = molecular target: Phenylethanolamine N-methyltransferase (Homo sapiens) (UniProt P11086); experiment: as above; details: MTase-Glo luminescence, SAH detection, recombinant enzyme; measured here: PNMT max response; stronger effect = lower value
Chain of Phenylethanolamine N-methyltransferase (Homo sapiens) (P11086 whole entry, looked up): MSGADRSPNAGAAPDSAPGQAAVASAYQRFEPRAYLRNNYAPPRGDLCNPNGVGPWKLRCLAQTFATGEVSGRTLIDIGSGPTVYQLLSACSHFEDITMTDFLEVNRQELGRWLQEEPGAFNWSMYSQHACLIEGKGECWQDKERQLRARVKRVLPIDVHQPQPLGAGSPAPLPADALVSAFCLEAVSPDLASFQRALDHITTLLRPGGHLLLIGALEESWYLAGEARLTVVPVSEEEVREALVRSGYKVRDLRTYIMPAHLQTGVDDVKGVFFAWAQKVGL

Chain of Cytochrome P450 2C9 (Homo sapiens) (P11712 whole entry, looked up): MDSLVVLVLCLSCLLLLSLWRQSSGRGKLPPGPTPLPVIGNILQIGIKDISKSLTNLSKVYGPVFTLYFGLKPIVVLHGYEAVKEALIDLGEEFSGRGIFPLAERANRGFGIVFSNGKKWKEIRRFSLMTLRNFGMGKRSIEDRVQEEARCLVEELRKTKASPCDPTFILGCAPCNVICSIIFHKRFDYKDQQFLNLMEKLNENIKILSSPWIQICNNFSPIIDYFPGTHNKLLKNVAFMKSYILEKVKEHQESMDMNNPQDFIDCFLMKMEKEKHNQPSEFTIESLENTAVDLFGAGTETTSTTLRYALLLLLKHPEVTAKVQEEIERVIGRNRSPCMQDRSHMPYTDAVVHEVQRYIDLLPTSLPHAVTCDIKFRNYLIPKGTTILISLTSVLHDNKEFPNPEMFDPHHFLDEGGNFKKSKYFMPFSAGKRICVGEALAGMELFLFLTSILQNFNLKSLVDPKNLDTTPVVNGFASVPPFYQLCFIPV
Chain of Cytochrome P450 2D6 (Homo sapiens) (P10635 whole entry, looked up): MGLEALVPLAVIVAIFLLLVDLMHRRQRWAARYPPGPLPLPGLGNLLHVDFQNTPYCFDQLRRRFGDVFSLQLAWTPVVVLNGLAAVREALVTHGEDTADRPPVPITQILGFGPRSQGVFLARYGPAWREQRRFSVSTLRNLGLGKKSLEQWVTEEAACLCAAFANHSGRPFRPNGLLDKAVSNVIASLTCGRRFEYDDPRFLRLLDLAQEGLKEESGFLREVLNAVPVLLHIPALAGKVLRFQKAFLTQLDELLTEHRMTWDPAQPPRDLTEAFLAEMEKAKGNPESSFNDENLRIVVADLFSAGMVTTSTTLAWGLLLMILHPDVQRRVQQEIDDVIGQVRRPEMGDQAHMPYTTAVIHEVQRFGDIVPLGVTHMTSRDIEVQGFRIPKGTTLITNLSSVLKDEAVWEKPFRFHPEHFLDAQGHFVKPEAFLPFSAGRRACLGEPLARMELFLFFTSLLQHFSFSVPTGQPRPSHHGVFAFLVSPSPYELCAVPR
Chain of Catechol O-methyltransferase (Homo sapiens) (P21964 whole entry, looked up): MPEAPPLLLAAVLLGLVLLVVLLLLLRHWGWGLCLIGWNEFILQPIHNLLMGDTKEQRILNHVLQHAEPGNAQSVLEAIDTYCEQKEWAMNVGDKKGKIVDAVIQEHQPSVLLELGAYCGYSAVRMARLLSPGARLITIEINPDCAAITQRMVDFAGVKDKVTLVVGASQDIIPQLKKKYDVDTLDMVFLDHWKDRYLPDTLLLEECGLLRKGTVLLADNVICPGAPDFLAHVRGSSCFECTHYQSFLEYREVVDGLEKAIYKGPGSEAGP
Chain of Nicotinamide N-methyltransferase (Homo sapiens) (P40261 whole entry, looked up): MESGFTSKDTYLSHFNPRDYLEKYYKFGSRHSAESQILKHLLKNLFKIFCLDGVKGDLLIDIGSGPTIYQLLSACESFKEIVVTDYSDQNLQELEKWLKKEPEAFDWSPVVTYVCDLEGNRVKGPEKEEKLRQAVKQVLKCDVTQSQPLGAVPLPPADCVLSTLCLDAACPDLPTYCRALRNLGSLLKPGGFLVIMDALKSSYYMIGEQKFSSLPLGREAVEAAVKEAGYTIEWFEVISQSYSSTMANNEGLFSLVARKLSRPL

Q: With `CCC[C@@H](NC(=O)N1C(=O)C(CC)(CC)[C@@H]1Oc1ccc(C(=O)N2CCN(C)CC2)cc1)c1ccc2c(c1)OCO2` as the molecule, how does the Potency [1] read?
A: 20.6 µM (active)

Q: What about the Potency [2] of the same molecule?
A: 16.9 µM (active)

Q: What about the Potency [3] of the same molecule?
A: 3.38 µM (active)

Q: And the outcome (HaCat)?
A: inactive

Q: And the Potency (CAOV3)?
A: inactive

Q: What about the Potency (SKOV3) of the same molecule?
A: inactive

Q: For `C=C(C)C(=O)OC1[C@@H]2C(=C)C(=O)O[C@@H]2C[C@@H](C)[C@@H]2C=CC(=O)[C@@]12C` (some centres undefined), which Potency [4] is on record?
A: inactive

Q: What about the outcome (HaCat) of the same molecule?
A: inactive

Q: And the Potency (CAOV3)?
A: inactive

Q: And the Potency (SKOV3)?
A: inactive

Q: Which results are given for `CC[C@H](CO)Nc1nc(Nc2cccc(-c3ccccn3)c2)c2ncn(C(C)C)c2n1`?
A: Potency [1]: 20.6 µM (active); Potency [3]: 0.379 µM (active); Potency (HaCat): 18.4 µM (active); Potency (CAOV3): inactive; Potency (SKOV3): inactive

Q: With `CN(CCCNC(=O)c1ccc2nc3c(c(Cl)c2c1)CCCC3)Cc1ccccc1` as the molecule, how does the Potency [2] read?
A: 1.34 µM (active)

Q: And the Potency [3]?
A: 15.1 µM (active)

Q: And the max response (HaCat)?
A: 1.7% (inactive)

Q: And the Potency (SKOV3)?
A: inactive

Q: Which results are given for `O=C(NNc1ccccc1)c1ccncc1`?
A: Potency [1]: inactive; Potency [4]: inactive; Potency [5]: inactive; Z-AUC [6]: 1.21 (inactive); Z-AUC ([6]; measured here: PEO1 parental Z-AUC): 0.257; Z-AUC ([6]; measured here: PEO4 Z-AUC): 0.154; max response (HaCat): -7.12% (inactive); Potency (CAOV3): inactive

Q: What does the source list for `CC1CCC(n2c3cnccc3c3cnc(Nc4ccc5c(n4)CCN(C(=O)CO)C5)nc32)CC1` (centres undefined)?
A: Potency [1]: 5.8 µM (active); Potency [4]: inactive; activity change, negative = inhibition [5]: -18.6% [at 8.44 µM] (inactive); Potency [2]: inactive; max response (HaCat): -0.578% (inactive); Potency (CAOV3): inactive

Q: For `CCCCn1c(-c2ccccc2)nc(-c2ccccc2)c1CN(Cc1ccc2c(c1)OCO2)Cc1ccc2c(c1)OCO2`, which Potency [2] is on record?
A: 0.849 µM (active)

Q: And the Potency [3]?
A: 2.68 µM (active)

Q: And the max response (HaCat)?
A: -27.1% (inactive)

Q: And the Potency (CAOV3)?
A: inactive

Q: What about the Potency (SKOV3) of the same molecule?
A: inactive

Q: For `Cc1ccc(C(=O)N2CCN(c3ccc([N+](=O)[O-])cc3)CC2)cc1Cl`, which Potency [4] is on record?
A: inactive

Q: What about the Potency [2] of the same molecule?
A: inactive

Q: What about the Potency [3] of the same molecule?
A: 16.9 µM (active)

Q: What about the max response (HaCat) of the same molecule?
A: -12.6% (inactive)

Q: What about the Potency (CAOV3) of the same molecule?
A: inactive

Q: What about the Potency (SKOV3) of the same molecule?
A: inactive

Q: Which results are given for `CCC(C)n1cc(C)c2c(C(=O)NCc3c(C)cc(C)[nH]c3=O)cc(-c3ccc(N4CCNCC4)nc3)cc21` (centres undefined)?
A: Potency [4]: inactive; Potency [3]: 2.13 µM (active); outcome (HaCat): inactive; Potency (SKOV3): inactive

Q: With `O=[N+]([O-])c1ccc(-[n+]2nc(-c3ccccc3)nn2-c2ccc(I)cc2)cc1` as the molecule, how does the Potency [1] read?
A: 18.4 µM (active)

Q: What about the Potency [4] of the same molecule?
A: inactive

Q: And the Potency [2]?
A: 5.35 µM (active)

Q: And the Potency [3]?
A: 19 µM (active)

Q: And the activity [7]?
A: -47.4%

Q: And the Potency [8]?
A: 21.5 µM (active)

Q: And the activity [9]?
A: -39.3%

Q: What about the activity [10] of the same molecule?
A: -49.2%

Q: And the max response (HaCat)?
A: -29.5% (inactive)

Q: What about the Potency (CAOV3) of the same molecule?
A: 11.2 µM (active)

Q: And the Potency (SKOV3)?
A: inactive
